In PubChem BioAssay:
Several values for one entry are separate records, joined by “and”; a condition that tells them apart may be missing. Equal entries are not always repeated. Inconclusive results are not listed. The source holds several records for some structures; these can differ, active in one and inactive in another. Activity calls are given as the source filed them.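 How the source made its calls, unless noted: active means normalized viability below 100% at a tested concentration; inactive means the rest.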

How the values were obtained:
[1] = viability loss in pontine glioma line – cell-based, SU-DIPG-XVII, MIPE5.0, CellTiter-Glo, qHTS, dose response (AID 1347060; cut-off not given, nearly all actives have AC50 up to about 26 µM;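 further: cells exposed to compound for 48 hours before viability readout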); settings: CellTiter-Glo ATP luminescence
[2] = viability loss in pontine glioma line – cell-based, JHH-DIPG-1, MIPE4.0, CellTiter-Glo, qHTS, dose response (AID 1347062; cut-off not given, nearly all actives have AC50 up to about 27 µM;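 further: cells exposed to compound for two days before readout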); settings: JHH-DIPG-1 viability, CellTiter-Glo ATP luminescence
[3] = viability loss in pontine glioma line – cell-based, SU-DIPG-IV, MIPE4.0, CellTiter-Glo, qHTS, dose response (AID 1347063; cut-off not given, nearly all actives have AC50 up to about 30 µM;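 further: compound exposure lasted 48 hours before the viability readout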); settings: CellTiter-Glo ATP luminescence
[4] = viability loss in pontine glioma line – cell-based, SU-DIPG-XIII, MIPE5.0, CellTiter-Glo, qHTS, dose response (AID 1347064; cut-off not given, nearly all actives have AC50 up to about 23 µM;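 further: cells exposed to compound for 48 hours before the viability read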); settings: CellTiter-Glo ATP luminescence
[5] = viability loss in pontine glioma line – cell-based, SU-DIPG-XXV, MIPE5.0, CellTiter-Glo, qHTS, dose response (AID 1347065; cut-off not given, nearly all actives have AC50 up to about 26 µM;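 further: cells exposed to compound for 48 hours before ATP readout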); settings: CellTiter-Glo ATP luminescence
[6] = JHH-DIPG-1 glioma cell viability, MIPE5.0 library, CellTiter-Glo luminescence, qHTS (AID 1347067; cut-off not given, nearly all actives have AC50 up to about 26 µM;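 further: cells exposed to compound for 48 hours before readout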); settings: JHH-DIPG-1 glioma viability, CellTiter-Glo ATP luminescence
[7] = growth inhibition of DIPG cells – cell-based, MIPE5.0 library, qHTS (AID 1347068; cut-off not given, nearly all actives have IC50 up to about 30 µM;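 further: cells exposed to compound for 48 hours before viability readout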); settings: SU-DIPG-XXV viability
[8] = viability loss with induced miR-34 in A549 – imaging, A549 dox-inducible miR-34, nuclei and caspase counts, primary screen (AID 1347080;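 active means compounds whose cell count with miR-34 switched on is under 0.7 times the count with it off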); settings: A549 miR-34 inducible, Hoechst nuclei count, 48 h
[9] = compounds altering HSF1 focus formation in cells – imaging, Selleck Cancer Library (AID 1347162; in the data active means plate-normalised HSF1 focus index below about 0.46); settings: human cells, HSF1 nuclear foci imaging, at 10 µM; SSMD: measured here: HSF1 foci SSMD mean; cell count: measured here: cell number; plate-normalised HSF1 focus index: stronger effect = lower value
[10] = MELAS cybrid and Rieske KO viability enhancers – cell-based, MELAS cybrids, Rieske KO mouse fibroblasts, CellTiter-Glo, primary screen (AID 1508586;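 active means mean z-score across replicates of 1.96 or higher in either the MELAS or the Rieske mutant cell line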;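 further: z relative to plate mean and SD of compound and empty wells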); settings: low glucose
[11] = drug combination growth inhibition, ovarian cancer – cell-based, oncology-focused library, rucaparib conditional, profiling panel (AID 1508598); settings: patient-derived ovarian cancer cells, CellTiter-Glo viability, 144 h, stronger effect = lower value
[12] = growth inhibition, single agent or in combination, cell-based, chromothripsis tumors, cisplatin or BGB combos (AID 1671449; in the data active means inhibition above about 80%;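 further: cells exposed for 96 hours; 0% = vehicle DMSO and 100% = killing by high DMSO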); settings: LFS_MB_P medulloblastoma cells
[13] = growth inhibition, single agent and combos, cell-based, chromothripsis tumors, cisplatin or BGB combos (AID 1671450; in the data active means inhibition above about 80%;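 further: cells exposed to compound for four days; 0% = vehicle DMSO and 100% = cell killing by high DMSO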); settings: HDN33 neuroblastoma cells, stronger effect = higher value
[14] = growth inhibition, single agents and combos, ICB984, cell-based, cisplatin or BGB combos, synergistic combos for chromothripsis tumors (AID 1671451; call rule not given here;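 further: cells exposed for 96 hours before readout; 0% = vehicle DMSO and 100% = killing by high DMSO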); settings: ICB984 medulloblastoma cells, drug combinations, stronger effect = higher value
[15] = growth inhibition, single agents and combos, HTB85, cell-based, BGB or cisplatin IC20 combos, synergistic combos for chromothripsis tumors (AID 1671453; in the data active means inhibition above about 80%;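 further: cells exposed for 96 hours before readout; 0% = vehicle DMSO and 100% = high DMSO killing control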); settings: HTB85 osteosarcoma cells, drug combinations, stronger effect = higher value
[16] = growth inhibition, MDA-MB-436, cell-based, BGB or cisplatin combos, synergistic combos for chromothripsis tumors (AID 1671458; call rule not given here;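 further: cells exposed for 96 hours; 0% = vehicle DMSO and 100% = killing by high DMSO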); settings: MDA-MB-436 breast carcinoma growth inhibition, drug combinations, stronger effect = higher value

## c1ccc2c(CCNc3ccc(Nc4ccncc4)cc3)c[nH]c2c1
[1]
  AC50: 18.6 µM (active)
[2]
  AC50: 18.7 µM (active)
[3]
  AC50: 18.7 µM (active)
[4]
  AC50: 20.9 µM (active)
[5]
  AC50: 26.3 µM (active)
[6]
  AC50: 23.5 µM (active)
[7]
  IC50: 5.9 µM (active)
[8]; stronger effect = lower value, cell number ratio, induced over uninduced
  fold change: 1.02 (inactive)
[8]; measured here: relative caspase fold change +Dox/-Dox
  fold change: 1.37
[8]; measured here: total cells with miR-34 induction, stronger effect = lower value
  cell count: 2540
[8]; measured here: total cells without miR-34 induction
  cell count: 2490
[9]
  SSMD: -0.197
  cell count: 6510
  plate-normalised HSF1 focus index: 0.99 (inactive)
[10]; MELAS cybrid survival, CellTiter-Glo 48 h, stronger effect = higher value
  z-score: -0.455 (inactive)
[10]; Rieske KO mouse fibroblast survival, CellTiter-Glo 72 h
  z-score: -0.307
[11]; at 0.000305 µM, OCI-C5x cells, with rucaparib 10 µM, 100% = cells with rucaparib alone
  viability: 116% (inactive)
[11]; at 0.000305 µM, OCI-C5x cells, without rucaparib
  viability: 111% (inactive)
[11]; at 0.000305 µM, OCI-P5x cells, with rucaparib 20 µM, 100% = cells with rucaparib alone
  viability: 114% (inactive)
[11]; at 0.000305 µM, OCI-P5x cells, without rucaparib
  viability: 116% (inactive)
[11]; at 0.00122 µM, OCI-C5x cells, with rucaparib 10 µM, 100% = cells with rucaparib alone
  viability: 116% (inactive)
[11]; at 0.00122 µM, OCI-C5x cells, without rucaparib
  viability: 111% (inactive)
[11]; at 0.00122 µM, OCI-P5x cells, with rucaparib 20 µM, 100% = cells with rucaparib alone
  viability: 117% (inactive)
[11]; at 0.00122 µM, OCI-P5x cells, without rucaparib
  viability: 121% (inactive)
[11]; at 0.00488 µM, OCI-C5x cells, with rucaparib 10 µM, 100% = cells with rucaparib alone
  viability: 116% (inactive)
[11]; at 0.00488 µM, OCI-C5x cells, without rucaparib
  viability: 99.7% (active)
[11]; at 0.00488 µM, OCI-P5x cells, with rucaparib 20 µM, 100% = cells with rucaparib alone
  viability: 112% (inactive)
[11]; at 0.00488 µM, OCI-P5x cells, without rucaparib
  viability: 119% (inactive)
[11]; at 0.0195 µM, OCI-C5x cells, with rucaparib 10 µM, 100% = cells with rucaparib alone
  viability: 111% (inactive)
[11]; at 0.0195 µM, OCI-C5x cells, without rucaparib
  viability: 105% (inactive)
[11]; at 0.0195 µM, OCI-P5x cells, with rucaparib 20 µM, 100% = cells with rucaparib alone
  viability: 111% (inactive)
[11]; at 0.0195 µM, OCI-P5x cells, without rucaparib
  viability: 122% (inactive)
[11]; at 0.0781 µM, OCI-C5x cells, with rucaparib 10 µM, 100% = cells with rucaparib alone
  viability: 104% (inactive)
[11]; at 0.0781 µM, OCI-C5x cells, without rucaparib
  viability: 111% (inactive)
[11]; at 0.0781 µM, OCI-P5x cells, with rucaparib 20 µM, 100% = cells with rucaparib alone
  viability: 112% (inactive)
[11]; at 0.0781 µM, OCI-P5x cells, without rucaparib
  viability: 122% (inactive)
[11]; at 0.313 µM, OCI-C5x cells, with rucaparib 10 µM, 100% = cells with rucaparib alone
  viability: 110% (inactive)
[11]; at 0.313 µM, OCI-C5x cells, without rucaparib
  viability: 101% (inactive)
[11]; at 0.313 µM, OCI-P5x cells, with rucaparib 20 µM, 100% = cells with rucaparib alone
  viability: 99.7% (active)
[11]; at 0.313 µM, OCI-P5x cells, without rucaparib
  viability: 110% (inactive)
[11]; at 1.25 µM, OCI-C5x cells, with rucaparib 10 µM, 100% = cells with rucaparib alone
  viability: 107% (inactive)
[11]; at 1.25 µM, OCI-C5x cells, without rucaparib
  viability: 107% (inactive)
[11]; at 1.25 µM, OCI-P5x cells, with rucaparib 20 µM, 100% = cells with rucaparib alone
  viability: 94.3% (active)
[11]; at 1.25 µM, OCI-P5x cells, without rucaparib
  viability: 104% (inactive)
[11]; at 5 µM, OCI-C5x cells, with rucaparib 10 µM, 100% = cells with rucaparib alone
  viability: 25.5% (active)
[11]; at 5 µM, OCI-C5x cells, without rucaparib
  viability: 106% (inactive)
[11]; at 5 µM, OCI-P5x cells, with rucaparib 20 µM, 100% = cells with rucaparib alone
  viability: 78.5% (active)
[11]; at 5 µM, OCI-P5x cells, without rucaparib
  viability: 99% (active)

## Cc1[nH]c2ccccc2c1CCNCc1ccc(/C=C/C(=O)NO)cc1
[1]
  AC50: 1.18 µM (active)
[2]
  AC50: 0.132 µM (active)
[3]
  AC50: 0.332 µM (active)
[4]
  AC50: 0.166 µM (active)
[5]
  AC50: 0.148 µM (active)
[6]
  AC50: 0.166 µM (active)
[9]
  SSMD: -3.12
  cell count: 7220
  plate-normalised HSF1 focus index: 0.803 (inactive)
[12]; at 0.5 µM, stronger effect = higher value
  inhibition: 42% (inactive) and 87.2% (active)
[12]; measured here: combination with BGB IC20, at 0.005 µM
  inhibition: -5.26% and -19.1%
[12]; measured here: combination with BGB IC40, at 0.005 µM
  inhibition: -17.3% and -29%
[12]; measured here: combination with BGB IC40, at 0.05 µM
  inhibition: -6.97% and -48.6%
[12]; measured here: combination with cisplatin, at 0.5 µM, stronger effect = higher value
  inhibition: 84.3% and 119%
[12]; measured here: combination with cisplatin, at 5 µM, stronger effect = higher value
  inhibition: 120% and 116%
[13]; BGB combo, at 5 µM
  inhibition: 99.9% and 99.7%
[13]; at 0.5 µM
  inhibition: 99.7% (active) and 60.8% (inactive)
[13]; cisplatin combo, at 5 µM
  inhibition: 99.9% and 100%
[13]; measured here: with BGB IC20 combination, at 0.5 µM
  inhibition: 99.5% and 57.1%
[13]; measured here: with cisplatin IC20 combination, at 0.5 µM
  inhibition: 99.8% and 58.2%
[13]; single agent, at 5 µM
  inhibition: 99.9%
[14]; BGB IC20 combo, at 0.005 µM
  inhibition: 86.9% and 15.5%
[14]; BGB IC40 combo, at 0.005 µM
  inhibition: 98.3% and 28.4%
[14]; BGB IC40 combo, at 0.05 µM
  inhibition: 99.9% and 97.7%
[14]; at 0.5 µM
  inhibition: -9.68% (inactive) and -7.76% (inactive)
[14]; cisplatin combo, at 0.05 µM
  inhibition: 99.9% and 97.7%
[14]; cisplatin combo, at 0.5 µM
  inhibition: -13.7% and 4.07%
[14]; cisplatin combo, at 5 µM
  inhibition: 25.1% and -22.1%
[14]; measured here: 5 uM single agent, at 5 µM
  inhibition: 26.1% and 8.36%
[15]; at 0.5 µM
  inhibition: 99.9% (active) and 73.4% (inactive)
[15]; measured here: with BGB IC20, at 0.5 µM
  inhibition: 100% and 62.5%
[15]; measured here: with BGB IC20, at 5 µM
  inhibition: 99.9% and 99.8%
[15]; measured here: with cisplatin IC20, at 0.5 µM
  inhibition: 100% and 90.3%
[15]; measured here: with cisplatin IC20, at 5 µM
  inhibition: 100%
[15]; single agent, at 5 µM
  inhibition: 99.9% and 100%
[16]; at 0.5 µM
  inhibition: 68.6% (inactive) and 35.2% (inactive)
[16]; measured here: BGB combination, at 0.5 µM
  inhibition: 60.4% and 26.7%
[16]; measured here: BGB combination, at 5 µM
  inhibition: 70.3% and 56.2%
[16]; measured here: cisplatin combination, at 0.5 µM
  inhibition: 66.3% and 33.8%
[16]; measured here: cisplatin combination, at 5 µM
  inhibition: 80.8% and 74.3%
